Source: PubChem BioAssay
The entries come from a sample that favours hits as a whole.
VACV mCherry inh = inhibitors of vaccinia virus infection (mCherry reporter signal). 0.63% of 310,000 active. AID 720579. Potency, µM (titrated, usually from 36.5 µM), most hits filed as inhibitors. Vaccinia virus mCherry reporter infection, fluorescence; calls by dose curve; tested in A549 cells; further: nearly all actives have a fitted effect of over 35% in size
Shiga inhibitor = inhibitors of Shiga toxin in Vero cells; Vero cells, Shiga toxin protein synthesis inhibition reporter; inhibition, % at 38.7 µM; 9.2% of 290,000 active; in the data active means inhibition mostly above about 28%, no sharp cut-off; inactive means mostly below about 43%
Marburg entry inh = inhibitors of Marburg virus binding or cell entry; Marburg virus pseudotyped entry inhibition, cell reporter; Potency, µM (series often up to 37.8 µM), hits mostly inhibitors; 1.8% of 300,000 active; AID 540276; calls by dose curve; tested in HEK293 cells
CHX counter = counter-screen hit for Shiga toxin inhibitors, cycloheximide. cell reporter, cycloheximide protein synthesis inhibition counterscreen. AID 2314. max response, %. 12% of 300,000 active; in the data active means max response mostly above about 13%, no sharp cut-off; inactive means mostly below about 14%; further: read at 38.3 µM for the half of the compounds with a filed dose
Vaccinia Venus = inhibitors of vaccinia virus (Venus reporter). Potency, µM (titrated, usually from 36.5 µM), actives largely listed as inhibitors. Vaccinia virus Venus reporter expression, fluorescence. 0.46% of 330,000 active; calls by dose curve; tested in A549 cells; further: nearly all actives have a fitted effect of over 30% in size
Lassa entry inh = Lassa virus entry inhibition | Potency, µM (titrated, usually from 37.9 µM), usual class: inhibitors | 1.2% of 300,000 active | AID 540256 | Lassa virus pseudotype entry inhibition, cell reporter; calls by dose curve; tested in HEK293 cells; further: nearly all actives have a fitted effect of over 50% in size
A number is an active result; 0 = inactive; ? = inconclusive; - = no result shown; + = active, no number; ! = a repeat was not active; [ ] = another dose, or the depositor's remark.

SMILES | VACV mCherry inh | Shiga inhibitor | Marburg entry inh | CHX counter | Vaccinia Venus | Lassa entry inh
CSc1ccccc1OCc1cc(C(=O)N2CCC(c3ccncc3)CC2)no1 | - | 0 | - | 19 | - | -
Cc1c(C)c2ccc(OCc3ccc(C(=O)O)o3)c(C)c2oc1=O | - | 58 | ? | 32 | - | 4.1µM
CC(=O)c1ccc(NC(=S)NCc2ccco2)cc1 | - | 58 | - | 36 | - | -
CC(=O)c1cnc2nc(SCc3ccccc3C)nn2c1C | 0 | 0 | ? | 18.2 | 0 | 0
Cc1cc(C(=O)Cn2nnc(-c3ccc(Cl)cc3)n2)c(C)n1CC1CCCO1 (configuration not stated) | 0 | 0 | 0 | 16.6 | 0 | ?
CCOC(=O)CC1COCCN1C(=O)c1cc(COc2ccccc2SC)on1 (configuration not stated) | 0 | - | - | - | 0 | -
O=C(Nc1ccnn1C1CCN(C(=O)c2c(F)cccc2F)CC1)C1CC1 | 0 | 0 | 0 | 0 | 0 | 0
Oc1cccc(/C=N/NC(=S)Nc2cccnc2)c1O | ? | 45 | ? | 30 | ? | 21µM
CCOc1ccc(CCNC(=O)c2ccc3[nH]c(C)c(C)c3c2)cc1 | 0 | - | - | - | 0 | ?
COC(=O)c1ccc(COc2ccc(C)c(C)c2)o1 | - | 98 | - | 27 | - | -
c1ccc(Cn2c(NCc3ccncc3)nc3ccccc32)cc1 | - | 51.6 | 0 | 26.1 | - | 0
O=C(NC(=S)NC1CCCCCC1)c1cncc(Br)c1 | 0 | 85 | ? | 40 | 0 | ?
C/C(CC(=O)Nc1cc(C)ccn1)=N\NC(=O)c1ccc(C)cc1 | 0 | 53.1 | 0 | 29.4 | 0 | 0
CCN(CC)S(=O)(=O)c1cccc(NC(=O)Nc2cccc(C(F)(F)F)c2)c1 | - | 0 | 14.6µM | 0 | - | 16.4µM
COc1cccc(/C=N/NC(=O)c2[nH]c(C)c(C(=O)N/N=C/c3cccc(OC)c3O)c2C)c1O | 0 | 0 | 8.91µM | 39.6 | 0 | ?
O=C(c1cc(S(=O)(=O)N2CCOCC2)c(Cl)cc1Cl)N1CCN(S(=O)(=O)c2cccc(F)c2)CC1 | 0 | - | 0 | - | 0 | 0
O=C(CCCNS(=O)(=O)c1cccs1)N1CCc2ccccc2C1 | - | 0 | 0 | 0 | - | 0
Brc1ccc(-c2nc(N/N=C/c3cccnc3)c3ccccc3n2)cc1 | 0 | 103.4 | ? | 31.6 | 0 | 0
CC/C(=N\NC(=O)c1c(C)nc2ccccn12)c1ccccc1 | 0 | 0 | 0 | 0 | 0 | 0
C=CCOc1ccc(/C=C/C(=O)OCC(=O)NCc2cccs2)cc1 | 0 | - | 0 | - | 0 | 0
COC(=O)c1ccccc1NC(=O)CSc1nnc(-c2cccnc2)o1 | 0 | 0 | ? | 21.2 | 0 | -
Cc1c(CCNC(=O)c2ccc(C(C)(C)C)cc2)sc2nc(-c3ccc(F)cc3)nn12 | 0 | - | - | - | 0 | 0
Nc1cccc[n+]1C(c1ccnc2ccccc12)[n+]1ccccc1N | 0 | - | - | - | 0 | -
COc1cc(C2C(=O)N(C3CCCCCC3)CC(=O)N2Cc2ccccc2)ccc1OC(C)C (configuration not stated) | 0 | - | - | - | 0 | 0
Cc1ccc(-c2cc(C(=O)Nc3c(C)n(C)n(-c4ccccc4)c3=O)[nH]n2)c(O)c1 | - | 0 | ? | 0 | - | 0
SMILES | VACV mCherry inh | Shiga inhibitor | Marburg entry inh | CHX counter | Vaccinia Venus | Lassa entry inh
Cc1ccc2c(c1)-c1cc(C)nn1C(c1ccc3c(c1)OCO3)N2 (configuration not stated) | - | 0 | 0 | 16 | - | 0
CCOc1ccccc1N1CCN(C(=O)c2ccc(-c3ccc(OC(C)=O)cc3)cc2)CC1 | - | 0 | - | 0 | - | -
COc1ccc(CNC(=O)CCc2cn(C)c3ccccc23)cc1 | 0 | - | - | - | 0 | 0
O=C(O)Cn1cc2c(n1)CCCCC2 | 0[1.46 µM] | 0 | 0 | 0 | 0 | 0
COCCCNC(=S)NNC(=S)Nc1ccc(OC)cc1 | - | 0 | - | 0 | - | -
CCN(CC)S(=O)(=O)c1cccc(-c2nnc(SCCCC(=O)c3ccc(F)cc3)o2)c1 | - | 0 | 20.6µM! | 0 | - | ?
Cc1cc(C)n([C@@H]2CCCC[C@H]2OC(=O)c2ccccc2)n1 | - | - | 0 | - | - | -
Cc1cc(/C=C2\SC(=S)NC2=O)c(C)n1-c1ccc(O)cc1 | ? | 52 | - | 38 | 0 | -
C/C(=N\NC(=O)c1ccc(O)cc1)c1ccc(N2CCOCC2)cc1 | 0 | 0 | 0 | 0 | 0 | 0
Cc1cc(/C=C2\SC(=S)NC2=O)c(C)n1-c1ccccc1 | 0 | 58 | ? | 44 | 0 | ?
COc1ccc(NC(=O)CCNC(=O)c2ccco2)c(OC)c1 | 0 | 0 | 0 | 28.3 | 0 | 0
Cc1oc(-c2ccc(-c3ccccc3)cc2)nc1CN(C)C1CCOC1 (configuration not stated) | ? | 75 | - | 60 | 0 | -
COC(=O)Nc1ccc(Oc2ccccc2)cc1 | - | 0 | 0 | 9.6 | - | 0
Cc1ccc(-c2cc(C(=O)NC3=NCCS3)c3ccccc3n2)cc1C | 0 | 0 | 0 | 18 | 0 | ?
Cc1ccc(C(=O)Nc2cccc(-c3nc(CNC(=O)c4cccc(N(C)C)c4)c(C)o3)c2)s1 | 0 | - | - | - | 0 | -
Cc1ccc(-c2noc(-c3nnn(CC(=O)Nc4cc(Cl)ccc4C)c3N)n2)cc1 | 0 | - | - | - | 0 | 0
Cc1nc2ccc(NC(=O)c3ccc4ccccc4n3)cc2s1 | 0 | 101.6 | ? | 27.5 | 0 | -
Cc1ccc(CNC(=O)C2CCN(c3nc(C)cc(C)n3)CC2)cc1 | 0 | - | 0 | - | 0 | 0
Cc1ccccc1NC(=O)c1ccc2c(c1)C(=O)N(CC(C)C)C2=O | 0 | - | 0 | 0 | 0 | 0
O=C(COc1ccc(F)cc1)Nc1nnc(S(=O)(=O)N2CCc3ccccc32)s1 | 0 | - | - | - | 0 | 0
Cc1nn(C)c(C)c1S(=O)(=O)N1CCC(C(=O)Nc2ccc3c(c2)OCCO3)CC1 | 0 | 81 | - | 0 | 0 | -
CCOC(=O)N1CCN(C(=O)CCSc2ccc(C)cc2)CC1 | 0 | + | 0 | 8.6 | 0 | ?
COc1ccc(/C=C/C(=O)N2CCNC(=O)C2)c(OC)c1 | - | 0 | - | 14 | - | -
CCC(=O)Nc1ccc(C2C(=O)c3ccccc3C2=O)cc1 | 0 | 0 | 10µM | 25 | 0 | ?
COc1ccc2c(c1)C[C@@H](C)O[C@]21C(=O)Nc2ccccc21 | - | - | 0 | - | - | -
SMILES | VACV mCherry inh | Shiga inhibitor | Marburg entry inh | CHX counter | Vaccinia Venus | Lassa entry inh
Cc1nc2c(oc3ccccc32)c(=O)o1 | - | 144 | 0 | 88 | - | ?
CCC1(C)NC(c2ccc3c(c2)OCO3)=CC(c2ccccc2O)N1 (configuration not stated) | 0 | - | - | - | 0 | -
O=C1CC(C(=O)Nc2cccc(F)c2)n2ncnc2N1 (configuration not stated) | 0 | 0 | ? | 0 | 0 | 0
COc1ccc(CCNC(=O)c2cc3sccc3n2Cc2ccc(Cl)cc2)cc1OC | 0 | - | ? | - | 0 | 0
COc1ccc(Nc2ncnc3sccc23)c(OC)c1 | 0 | 0 | 0 | 0 | 0 | 0
O=C(CNC1CCCCC1)Nc1cccc([N+](=O)[O-])c1 | 0 | - | 0 | - | 0 | 0
C[C@@H]1CN([C@@H](C)CO)S(=O)(=O)c2ccc(Br)cc2O[C@@H]1CN(C)C(=O)c1ccncc1 | 0 | - | - | - | 0 | -
C/C(=N\Nc1ccc(Cl)cc1)c1ccccn1 | 0 | 74.3 | ? | 23.2 | 0 | 0
NC(=O)c1ccc(NC(=S)NCc2ccco2)cc1 | 0 | 0 | - | 11 | 0 | -
Cc1cc(N2CCC(C)CC2)nc2ccc(NC(=O)Cc3ccccc3Br)cc12 | 0 | - | ? | - | 0 | 0
O=c1c2c(nc3cc(-c4ccccc4Cl)[nH]n13)CCS2 | 0 | 78 | ? | 38 | 0 | 0
